From PubChem BioAssay (NCATS) come the findings set out here.

Each structure is given as a SMILES string. “And” between values parts separate entries of the source, which are not always exact repeats. Equal values may be shown once. Inconclusive results are not listed. Unmarked numbers belong to inactive results. The source made the active and inactive calls. Unless noted, the call rests on the fitted dose curve; in most records, active means well fitted curve in the direction sought with a large enough effect; inconclusive means small, poorly fitted or top-dose-only effect, or another doubt; inactive means no such curve, though single readings can be large; an effect the other way counts as inactive or inconclusive.

The nature of assay [1]: Cell Viability - Hek293 (AID 427;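 active means compounds whose dose-response curve shows a full or clear partial loss of cell viability, called from curve shape rather than a numeric limit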;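 further: potency means the concentration at half of the fitted maximal effect; cells exposed to compound for 40 hours at 37 °C before reading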). The note with it: qHTS. In a few lines: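 Luminescent ATP content (CellTiter-Glo, 20 min at room temperature) was measured after a 40 hr, 37 °C compound exposure of HEK293 cells. AC50 values came from Hill-equation fits of qHTS concentration-response data normalized to DMSO and 100 uM tamoxifen.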
Assay [2] is described as follows: Cell Viability - Mesenchymal (AID 546).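 Further: cells exposed to compound for 40 hours before reading.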 Further: potency means the concentration at half of the fitted maximal effect.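 On activity change, negative = cytotoxicity: 0% = DMSO only and -100% = 100 µM tamoxifen.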 The note with it: mesenchymal cells viability, qHTS; activity change, negative = cytotoxicity: at 91.7 µM (top of the series). In short, it runs like this:
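Human kidney mesenchymal cells from normal renal glomeruli, 1000 cells/well, rested 5 hr at 37 °C, then treated 40 hr at 37 °C in complete medium. Cellular ATP read by CellTiter-Glo luminescence; AC50 from Hill-equation fits.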

Assay [3] in a line: MultiTox-Fluor Cytotoxicity Assay - LYMP1-001 - Dead Cells (AID 946). Further: potency means the concentration at half of the fitted maximal effect. The note with it: LYMP1-001 lymphoblastoid cells, dead-cell protease fluorescence; series mostly up to 92.2 µM. In short, it runs like this:
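Cytotoxicity as increased dead-cell protease fluorescence (bis-AAF-R110, 485/520 nm), read 60 min after MultiTox-Fluor reagent. Human lymphoblastoid line exposed 16 h; Hill-fitted AC50, with DMSO as 0% and 15 uM tetraoctylammonium bromide as 100%.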

Assay [4] is described as follows: Cell Viability - LYMP2-004 (AID 966). Further: nearly all actives have a fitted effect of over 65% in size. Further: potency means the concentration at half of the fitted maximal effect.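 On activity change, negative = cytotoxicity: plate controls were DMSO only for no effect and tetraoctylammonium bromide control for full effect.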 The note with it: LYMP2-004 lymphoblastoid cell viability, qHTS; series mostly up to 92.2 µM. In a few lines:
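Cells seeded 2500/well, rested 5 hr at 37 C, dosed across a concentration series, incubated 24 hr at 37 C, then CellTiter-Glo added for 30 min at room temperature and luminescence read. Hill fitting gave AC50.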

Assay [5] can be described thus: Cell Viability - LYMP2-005 (AID 967). Further: potency means the concentration at half of the fitted maximal effect. The note with it: LYMP2-005 lymphoblastoid cell viability; series mostly up to 92.2 µM. In short, it runs like this: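 Human lymphoblastoid LYMP2-005 cells, 2,500 per well in complete medium, rested 5 h at 37C then compound-treated 24 h at 37C. Intracellular ATP read by CellTiter-Glo luminescence after 30 min at room temperature; AC50 from Hill-equation fits of concentration-response data.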

The nature of assay [6]: Cell Viability - LYMP2-009 (AID 968). Further: nearly all actives have a fitted effect of over 55% in size. Further: potency means the concentration at half of the fitted maximal effect. The note with it: LYMP2-009 lymphoblastoid cell viability; series mostly up to 92.2 µM.
The nature of assay [7]: Cell Viability - LYMP2-011 (AID 969). Further: nearly all actives have a fitted effect of over 60% in size. Further: potency means the concentration at half of the fitted maximal effect. The note with it: LYMP2-011 lymphoblastoid cells viability; series mostly up to 92.2 µM. In short, it runs like this: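 2500 cells/well, 5 hr 37 C; compound added, 24 hr 37 C; CellTiter-Glo 30 min RT; luminescence. qHTS concentration-response, Hill-equation AC50. Tetraoctylammonium bromide positive control.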
Assay [8] can be described thus: Cell Viability - LYMP2-015 (AID 971). Further: nearly all actives have a fitted effect of over 55% in size. Further: potency means the concentration at half of the fitted maximal effect. As to conditions: LYMP2-015 lymphoblastoid cell viability; series mostly up to 92.2 µM. In a few lines:
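Luminescent ATP read-out (CellTiter-Glo) served as the viability measure after lymphoblastoid cells were exposed to compounds for 24 hours at 37 C. Concentration-response data were fitted with the Hill equation to give AC50.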

Assay [9] can be described thus: Cell Viability - LYMP2-017 (AID 972). Further: nearly all actives have a fitted effect of over 55% in size. Further: potency means the concentration at half of the fitted maximal effect. On activity change, negative = cytotoxicity: on the % scale 0 is the no-effect control and ±100 the full control effect. The note with it: LYMP2-017 lymphoblastoid cell viability; series mostly up to 92.2 µM. In a few lines:
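2500 cells/well, 5 h 37 C; cpd 24 h 37 C in complete medium; CellTiter-Glo, 30 min RT; luminescence (ATP). AC50 via Hill fit, qHTS.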

Assay [10] can be described thus: Cell Viability - LYMP2-019 (AID 973). Further: nearly all actives have a fitted effect of over 55% in size. Further: potency means the concentration at half of the fitted maximal effect.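 On activity change, negative = cytotoxicity: 0% = DMSO alone and full effect = 92 µM tetraoctylammonium bromide.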 As to conditions: LYMP2-019 lymphoblastoid cell line viability; series mostly up to 92.2 µM. In short, it runs like this: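 Luminescent ATP read-out (CellTiter-Glo, 30 min room temperature) served as the viability measure after 24 hr treatment of lymphoblastoid cells at 37 C. Concentration-response data were fitted to the Hill equation for AC50.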

A short description of assay [11]: Cell Viability - LYMP2-025 (AID 976). Further: potency means the concentration at half of the fitted maximal effect.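 On activity change, negative = cytotoxicity: plate controls were DMSO only for no effect and tetraoctylammonium bromide control for full effect.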 As to conditions: LYMP2-025 lymphoblastoid cell viability; series mostly up to 92.2 µM. In short, it runs like this: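 Seed 2500 LYMP2-025 cells/well; 5 hr at 37 C; add compound; 24 hr at 37 C; add CellTiter-Glo; 30 min RT; read luminescence. AC50 from Hill-modelled concentration-response.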
A short description of assay [12]: Cell Viability - LYMP2-002 (AID 977).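 Further: compound exposure lasted 24 h at 37 °C.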 Further: potency means the concentration at half of the fitted maximal effect. As to conditions: LYMP2-002 lymphoblastoid cell viability, qHTS; series mostly up to 92.2 µM. In short, it runs like this:
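Human lymphoblastoid LYMP2-002 cells, 2500 per well, exposed to compounds for 24 h at 37 C in complete medium; viability read as intracellular ATP by CellTiter-Glo luminescence, AC50 from Hill fits.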

The nature of assay [13]: Cell Viability - LYMP2-026 (AID 989). Further: nearly all actives have a fitted effect of over 50% in size. Further: potency means the concentration at half of the fitted maximal effect. The note with it: LYMP2-026 lymphoblastoid cell viability, qHTS; series mostly up to 92.2 µM. In short, it runs like this: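 Luminescent ATP signal (CellTiter-Glo, 30 min room temperature) measures viable lymphoblastoid cells after 24 hr compound treatment at 37 C. Decreased ATP reflects acute toxicity; AC50 values come from Hill-equation modeling.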

In assay [14] the target is Glucocorticoid receptor (Homo sapiens) (UniProt P04150). In words: qHTS assay for small molecule agonists of glucocorticoid receptor signaling (AID 588532; active means well fitted curve in the direction sought with a large enough effect in the signal ratio, with a control signal flat; the % refers to the signal ratio;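 further: 100% = dexamethasone at 0.1 µM and 0% = DMSO only wells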). As to conditions: HeLa MMTV-bla, beta-lactamase ratio, agonist, 18 h; active compounds read high; percent of dexamethasone control, DMSO zero. In a few lines:
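HeLa GRE-bla reporter cells; 18 h compound exposure at 37 C; 2 h CCF4 loading at room temperature; fluorescence at 460 and 530 nm; EC50 by Hill equation.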

For assay [15], the target named is Voltage-gated inwardly rectifying potassium channel KCNH2 (Homo sapiens) (UniProt Q12809). Description: qHTS Assay for Small Molecule Inhibitors of the Human hERG Channel Activity (AID 588834).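 Further: lower thallium flux fluorescence means stronger hERG block; nearly all actives have a fitted effect of over 50% in size.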 Further: potency means the concentration at half of the fitted maximal effect. The note with it: U2OS BacMam hERG, FluxOR thallium flux fluorescence; series mostly up to 92.2 µM. In a few lines:
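U2OS cells BacMam-transduced with hERG, 2000 cells/well, compound ~10 min at 37 °C before stimulation buffer. FluxOR thallium flux fluorescence read kinetically on FDSS; decrease indicates block; AC50 from Hill fits.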

Assay [16] is described as follows: qHTS assay for small molecule disruptors of the mitochondrial membrane potential - 1 hr assay (AID 651754; calls by dose curve; further: nearly all actives have a fitted effect of over 35% in size; further: potency means the concentration at half of the fitted maximal effect). As to conditions: series mostly up to 92.2 µM. In short, it runs like this:
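HepG2, 2,000 cells/well, overnight attachment; cpd or DMSO 1 hr, 37C/5% CO2; Mito-MPS dye 30 min, 37C; fluorescence monomer (490/535) and aggregate (540/590).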

Assay [17] concerns the target Nuclear receptor ROR-gamma (Homo sapiens) (UniProt P51449). Description: qHTS assay for small molecule antagonists of the retinoid-related orphan receptor gamma (ROR-gamma) signaling pathway (AID 651802). Further: nearly all actives have a fitted effect of over 60% in size. Further: potency means the concentration at half of the fitted maximal effect. The note with it: ROR-gamma antagonist cell reporter assay; series mostly up to 92.2 µM. In a few lines:
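CHO, TET-inducible ROR + RORE-LUC reporter, 1536-well qHTS. Compound pinned, doxycycline added, 16hr 37C/5% CO2. ONE-Glo, 30 min RT, luminescence; signal drop scored as antagonism.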

Assay [18] in a line: qHTS assay for small molecule agonists of the antioxidant response element (ARE) signaling pathway measured by Nrf2-dependant transcriptional activity (AID 720636; active means well fitted curve in the direction sought with a large enough effect in the repeat runs; an effect the other way counts as inactive or inconclusive; further: % of control where 0% means no effect). The note with it: ARE-luc HepG2, Nrf2 luciferase reporter, 16 h; series mostly up to 92.4 µM. In short, it runs like this:
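ARE-luc HepG2 cells carrying an Nrf2-responsive luciferase reporter, in medium with 1% dialyzed FBS, exposed to compound for 16 hr at 37 C, 5% CO2. Luminescence read 30 min after ONE-Glo addition.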

Assay [19] is described as follows: qHTS assay for small molecule antagonists of the retinoid-related orphan receptor gamma (ROR-gamma) signaling pathway - cell viability counter screen (AID 720652; active means well fitted curve in the direction sought with a large enough effect in the repeat runs; an effect the other way counts as inactive or inconclusive;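 further: compound exposure lasted 16 hr before ATP read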; further: potency means the concentration at half of the fitted maximal effect; on activity change, negative = cytotoxicity: on the % scale 0 is the no-effect control and ±100 the full control effect). As to conditions: RORgamma reporter cell line viability counter screen; series mostly up to 92.2 µM. In short, it runs like this:
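Luminescence from CellTiter-Glo after 30 min at room temperature reported cellular ATP as the cytotoxicity measure. Cells were the CHO reporter line with doxycycline-induced ROR-gamma expression, exposed to compound for 16 hr at 37 C.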

Assay [20] is described as follows: qHTS assay for small molecule agonists of the antioxidant response element (ARE) signaling pathway measured by Nrf2-dependant transcriptional activity - cell viability counter screen (AID 720653; active means well fitted curve in the direction sought with a large enough effect in the repeat runs; an effect the other way counts as inactive or inconclusive; further: potency means the concentration at half of the fitted maximal effect; on max response: on the % scale 0 is the no-effect control and ±100 the full control effect). The note with it: ARE-bla HepG2 viability, CellTiter-Glo ATP luminescence, 16 h; max response: active compounds read low. In short, it runs like this: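 ARE-bla HepG2 cells treated with compounds for 16 h at 37C; this counter screen measures viability as intracellular ATP by CellTiter-Glo luminescence after 30 min at room temperature.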

Sequence of Nuclear receptor ROR-gamma (Homo sapiens) (P51449 whole entry, looked up): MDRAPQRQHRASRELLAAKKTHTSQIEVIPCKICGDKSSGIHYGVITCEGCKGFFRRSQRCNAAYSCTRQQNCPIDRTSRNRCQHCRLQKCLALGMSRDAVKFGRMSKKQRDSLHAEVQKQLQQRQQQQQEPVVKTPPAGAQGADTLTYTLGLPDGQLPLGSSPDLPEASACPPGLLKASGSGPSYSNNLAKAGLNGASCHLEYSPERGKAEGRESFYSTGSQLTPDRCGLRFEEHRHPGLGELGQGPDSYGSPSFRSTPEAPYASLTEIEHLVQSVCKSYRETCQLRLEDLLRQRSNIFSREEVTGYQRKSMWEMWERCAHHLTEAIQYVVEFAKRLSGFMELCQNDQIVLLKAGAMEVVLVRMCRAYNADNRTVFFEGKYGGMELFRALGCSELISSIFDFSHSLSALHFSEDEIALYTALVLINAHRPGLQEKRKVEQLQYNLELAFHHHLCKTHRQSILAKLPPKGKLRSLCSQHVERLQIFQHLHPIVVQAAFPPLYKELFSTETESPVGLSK
Sequence of Glucocorticoid receptor (Homo sapiens) (P04150 whole entry, looked up): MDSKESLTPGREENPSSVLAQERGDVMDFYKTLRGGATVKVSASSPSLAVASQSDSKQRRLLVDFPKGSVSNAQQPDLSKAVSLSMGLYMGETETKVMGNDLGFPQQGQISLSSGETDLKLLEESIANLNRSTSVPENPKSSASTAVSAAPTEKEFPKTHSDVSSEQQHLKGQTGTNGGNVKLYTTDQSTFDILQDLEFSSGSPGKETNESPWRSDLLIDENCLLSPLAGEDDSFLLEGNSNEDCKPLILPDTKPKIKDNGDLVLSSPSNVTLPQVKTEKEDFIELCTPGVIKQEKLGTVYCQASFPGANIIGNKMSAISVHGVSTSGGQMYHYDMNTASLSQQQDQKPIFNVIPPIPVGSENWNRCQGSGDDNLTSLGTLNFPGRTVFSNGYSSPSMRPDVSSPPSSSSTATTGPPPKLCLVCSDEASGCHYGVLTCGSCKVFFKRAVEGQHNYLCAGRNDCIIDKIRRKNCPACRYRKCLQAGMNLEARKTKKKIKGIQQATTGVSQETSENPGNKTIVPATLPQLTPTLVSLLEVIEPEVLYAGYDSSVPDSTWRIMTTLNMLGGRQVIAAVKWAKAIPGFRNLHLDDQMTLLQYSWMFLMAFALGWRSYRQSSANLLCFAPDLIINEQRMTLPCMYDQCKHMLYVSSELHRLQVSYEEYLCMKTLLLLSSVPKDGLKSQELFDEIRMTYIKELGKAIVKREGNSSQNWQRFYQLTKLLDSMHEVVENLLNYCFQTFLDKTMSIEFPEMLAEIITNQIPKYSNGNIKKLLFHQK
Sequence of Voltage-gated inwardly rectifying potassium channel KCNH2 (Homo sapiens) (Q12809 whole entry, looked up): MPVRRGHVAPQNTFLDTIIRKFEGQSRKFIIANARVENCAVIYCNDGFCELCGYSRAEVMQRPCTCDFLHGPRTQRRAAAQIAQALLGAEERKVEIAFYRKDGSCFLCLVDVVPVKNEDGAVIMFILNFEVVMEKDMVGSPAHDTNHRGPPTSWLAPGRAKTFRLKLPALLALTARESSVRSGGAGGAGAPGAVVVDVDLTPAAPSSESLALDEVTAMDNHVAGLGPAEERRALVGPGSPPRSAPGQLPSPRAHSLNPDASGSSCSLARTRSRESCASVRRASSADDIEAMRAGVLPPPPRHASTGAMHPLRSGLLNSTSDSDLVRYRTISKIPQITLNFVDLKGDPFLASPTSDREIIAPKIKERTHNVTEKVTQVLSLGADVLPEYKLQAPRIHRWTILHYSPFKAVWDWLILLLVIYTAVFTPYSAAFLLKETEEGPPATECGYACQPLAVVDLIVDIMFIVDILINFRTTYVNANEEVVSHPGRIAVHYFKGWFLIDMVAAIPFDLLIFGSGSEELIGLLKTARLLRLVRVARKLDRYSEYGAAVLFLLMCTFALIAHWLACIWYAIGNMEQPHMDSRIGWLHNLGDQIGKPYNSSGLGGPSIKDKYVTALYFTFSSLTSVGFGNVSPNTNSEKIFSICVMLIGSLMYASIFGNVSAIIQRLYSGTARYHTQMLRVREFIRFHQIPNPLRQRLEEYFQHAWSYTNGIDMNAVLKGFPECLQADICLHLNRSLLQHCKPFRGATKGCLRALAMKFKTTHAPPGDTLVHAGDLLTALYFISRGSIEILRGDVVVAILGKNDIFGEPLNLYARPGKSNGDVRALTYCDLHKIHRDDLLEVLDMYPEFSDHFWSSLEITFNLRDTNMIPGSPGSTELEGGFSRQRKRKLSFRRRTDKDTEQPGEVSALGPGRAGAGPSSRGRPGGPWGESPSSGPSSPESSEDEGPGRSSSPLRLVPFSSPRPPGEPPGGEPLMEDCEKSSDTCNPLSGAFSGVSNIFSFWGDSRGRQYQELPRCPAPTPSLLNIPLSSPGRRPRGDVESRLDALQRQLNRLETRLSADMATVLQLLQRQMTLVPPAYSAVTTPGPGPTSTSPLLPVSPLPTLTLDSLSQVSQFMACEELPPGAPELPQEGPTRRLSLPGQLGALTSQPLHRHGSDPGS

Turning to `O=Cc1ccc(Cl)c(Cl)c1`, the Potency in [1] is above 92 µM. The Potency entry in assay [2], in assay [3], in assay [4], in assay [5], in [6] and in assay [7] was “inactive” in each case. Further, the Potency entry in [8], in [9], in assay [10], in assay [11], in [12] and in [13] was “inactive” in each case. Further, the Potency result in [15], in assay [16], in assay [17], in [18] and in assay [19] was “inactive” in each case. Moreover, the activation in assay [14] was -2.24%. Further, the max response in [20] is 7.11%.

Turning to `CC(=O)Nc1ccc(C(=O)CCl)cc1`, the Potency in assay [1] is 37.9 µM (active); in assay [2] it was 12.6 µM (active); in assay [3] it was 25.1 µM (active); in [4], 3.98 µM (active); in assay [6], 6.31 µM (active); in [7], 6.31 µM (active). Further, the Potency was 5.01 µM (active) in [8]; 5.01 µM (active) in assay [9]; 5.01 µM (active) in [10]; 10 µM (active) in assay [11]; 7.94 µM (active) in assay [12]; 7.94 µM (active) in assay [13]. In addition, the Potency was 9.44 µM (active) in assay [17], 18.8 µM (active) in assay [19] and 39.8 µM (active) in assay [20]. In addition, in [14], the activation is -4.98% and -25.5%. The Potency result in assay [16] was “inactive”.

Take `C=C(C)c1ccccc1`: in assay [1], the Potency was above 92 µM. Moreover, the Potency entry in assay [2], in [3], in assay [4], in assay [5], in assay [6] and in assay [7] was “inactive” each time. Further, the Potency entry in [8], in assay [9], in [10], in assay [11], in assay [12] and in [13] was “inactive” in each case. Also, the Potency entry in assay [15], in assay [16], in [17], in assay [18] and in [19] was “inactive” in each case. Besides, in [20], the max response is -8.93%.

In the case of `ClC1=C(Cl)C(Cl)(Cl)C(Cl)=C1Cl`, the Potency in assay [1] was above 92 µM. Besides, the Potency entry in assay [2], in assay [3], in assay [4], in [5], in assay [16] and in assay [18] was “inactive” in each case. The activation in assay [14] was 4.1% and -7.79%.

Regarding `Nc1ccc2cc3ccccc3cc2c1`, the values for the Potency in [1], in assay [15] and in [16] were above 92 µM, 5.01 µM (active) and 3.76 µM (active), respectively. Besides, the Potency entry in assay [2], in [3], in assay [4], in assay [5], in assay [6] and in [7] was “inactive” in each case. The Potency result in [8], in assay [9], in [10], in [11], in assay [12] and in assay [13] was “inactive” in each case. Moreover, the Potency entry in assay [17] and in assay [19] was “inactive” throughout. The max response in [20] is -4.4%.

With `Cc1ccc(S(=O)(=O)Oc2ccc(N=Nc3ccc(-c4ccc(N=Nc5c(O)ccc6cc(S(=O)(=O)O)cc(S(=O)(=O)O)c56)c(C)c4)cc3C)cc2)cc1`, in assay [2], the Potency was 31.6 µM (active). The Potency entry in assay [3], in assay [15], in assay [18] and in [19] was “inactive” throughout.

In the case of `Cc1cc(Nc2ccc(O)cc2)ccc1N`, the Potency is 52.8 µM (active) in assay [1]; 39.8 µM (active) in [4]; 39.8 µM (active) in assay [5]; 50.1 µM (active) in assay [6]; 50.1 µM (active) in assay [7]; 39.8 µM (active) in assay [8]. For the same compound, the Potency in assay [9] was 39.8 µM (active); in assay [10], 39.8 µM (active); in assay [11], 50.1 µM (active); in assay [13], 50.1 µM (active); in assay [17] it was 21.1 µM (active). Moreover, the Potency entry in assay [3], in [15] and in assay [18] was “inactive” throughout.
